Results published in ChEMBL document CHEMBL3988442, “University of Dundee, Small-Polar-MMV Screening Library” (2021).
Hit rate of the full screen: of about 69,000 compounds, about 1,000 (1.4%) showed an effect of 50% or more. This is one part of a sample in which strong results are shown more often than they occur.

Tested on: Leishmania donovani
Assay: Leishmania intramacrophage assay
Assay type: functional, organism-based
Parameters: scale not given: in the data most compounds retested in dose-response had high values

SMILES | Percent Effect (30.3 µM, […]) | Percent Effect (30 µM, 30.03 µM)
Cc1ccsc1CN1CC2(CCN(C(=O)C3CC3)CC2)CC1C(=O)O (stereo not given) | 49% | 
O=C1C(NCc2nnc3n2CCCC3)CCN1CC(F)(F)F (stereo not given) |  | -13.74%
O=C1CO[C@H]2CN(Cc3cccc4[nH]ccc34)C[C@@H]2N1C1CCOCC1 | 12.12% | 
O=C(CCN1CCCC(CO)(CC2CC2)C1)NCc1cccc(Cl)c1 (stereo not given) | 10.86% | 
CCOC1(C)C(=O)c2ccccc2N1Nc1ccccc1C(=O)CC (stereo not given) | 19.56% | 
Cc1ccc(C2CCCN2S(=O)(=O)N(C)Cc2cnn(C)c2)o1 (stereo not given) | -0.6676% | 
Cc1cc(N2CCC(N(C)C(=O)c3ccccc3F)CC2)nc(C)n1 | 35.99% | 
c1cncc(-c2noc(CNc3ncnc4c3CCNCC4)n2)c1 | 35.11% | 
C[C@H](NC(=O)c1cnc(-c2ccccc2)nc1O)C(N)=O | 12.89% | 
CC(Cc1cncs1)Nc1ncnc2cccc(F)c12 (stereo not given) | 50.92% | 
CCC(N)C(=O)N1CCC(OCc2ccc(Cl)c(Cl)c2)CC1.Cl (stereo not given) | 81.5% | 
CCN(CCSc1ccccc1)C(=O)c1cn([C@H]2CC[C@@H](N)CC2)nn1 | 13.68% | 
CCCC(=O)Nc1ccc(CC(=O)N(C)CCc2cn[nH]c2)cc1 | 12.21% | 
O=C(c1nc(N2CCCC2)ncc1Cl)N1CCN(Cc2ccsc2)CC1 | 1.991% | 
CCn1ncc(-c2cc(C(F)(F)F)nc(N3CCC(N)CC3)n2)c1C | 100.6% | 
Cc1ccccc1C(Nc1ncnc2c1CCNC2)c1ccccc1 (stereo not given) | 61.26% | 
CO[C@H]1[C@@H]2CC[C@H]1CN(c1nc(C)nc3sccc13)C2 | 56.76% | 
c1cc2nc(C3CCNCC3)nn2cc1NC1CCC1 | 33.34% | 
Cc1nn(C)c(C)c1-c1cnc(C2CCCN(S(C)(=O)=O)C2)cn1 (stereo not given) | 19.29% | 
COc1cccc(CNC(=O)c2cc(C)nc(N3CCCC3)n2)c1 | 4.164% | 
Cc1ccccc1CC1(CO)CCCN(c2ncccc2C#N)C1 (stereo not given) |  | 15.87%
Cc1nn(-c2ccccn2)c(C)c1[C@@H]1C=C[C@@H](NC(=O)NC(C)C)C1 | 10.96% | 
Cc1ccc2c(ccn2CCC(=O)NC[C@@H]2CCCN3CCCC[C@H]23)c1 |  | 28.72%
CC(C)Oc1ncccc1CNC(=O)NC(C)c1cccs1 (stereo not given) | 19.58% | 
Cc1c(C(=O)O)cnn1-c1ccc(-c2nc(C3CC3)no2)cn1 | 11.33% | 
O=C1CC(c2cccnc2)c2c(c(C(=O)O)cn2-c2ccccc2)N1 (stereo not given) |  | -20.51%
CS(=O)(=O)N1CCO[C@@H]2CN(C(=O)N3CCOCC3)CC[C@@H]2C1 | 41.23% | 
Cc1noc(C)c1CN1C(=O)[C@H]2CC[C@@H]1CN(Cc1ccc(Cl)cc1)C2 | 25.74% | 

SMILES | Percent Effect (30.3 µM, […]) | Percent Effect (30 µM, 30.03 µM)
COCc1noc(CCNc2ncnc3c2CCNCC3)n1 | 2.148% | 
CCNC(=O)[C@@H]1C[C@@H](N)CN1Cc1ccc(Sc2ccc(C)cc2)o1 | 97.85% | 
CC(NCc1ccc(OCC(N)=O)cc1)c1ccc(Cl)c(Cl)c1.Cl (stereo not given) | 12.13% | 
CS(=O)(=O)N1CCO[C@@H]2CN(C(=O)C3CCOC3)CC[C@@H]2C1 (stereo not given in full) | 29.21% | 
CCC(Nc1nc(C)nc2onc(C)c12)c1nc(C)c(C)s1 (stereo not given) | 15.33% | 
CC(C)N(C)C(=O)C1CSCN1S(=O)(=O)c1cc(Cl)ccc1Cl (stereo not given) | 6.679% | 
COCC1c2c(cnn2C)CCN1C(=O)c1cccn1C.O=C(O)C(F)(F)F (stereo not given) | 51.46% | 
Cn1cnc2c(-c3cccnc3)nc(C3CCN(S(C)(=O)=O)CC3)cc21 | 18.38% | 
Cn1cncc1CN1CCCC1c1cncc(Oc2ccc(Cl)cc2)n1 (stereo not given) | 60.52% | 
NCC(CO)Cc1ccc(C(F)(F)F)cc1 (stereo not given) | 17.17% | 
COCCN1CC[C@@H]2OC[C@H](C(=O)N(C)Cc3ccccn3)C[C@@H]2C1 | 34.37% | 
CC1(C(=O)NC2CCCC2)CCCN(c2ncccn2)C1 (stereo not given) | 2.815% | 
COc1ccc([C@@H]2C[C@H](NC(C)=O)C[C@H](CCc3ccccc3)O2)cn1 | 22.12% | 
NC(=O)CN1CCC(OCc2ccc(Cl)c(Cl)c2)CC1 | 39.98% | 
CCn1c(N)nc2cc(C(=O)NCCc3ccccc3C)cnc21 |  | 29.75%
O=C1CCCc2[nH]c(=O)c(C(=O)N3CCc4ccccc4C3)cc21 | 0.8668% | 
CCc1nn(C)c(Cl)c1CN1C[C@@H](NC(=O)N(C)C)[C@H](C(C)C)C1 | 11.23% | 
CN1[C@H]2CC[C@@H]1CN(C(=O)c1ccc(-c3ccccc3)[nH]1)CC2 | 78.84% | 
COc1ccc(C[C@H]2CN(C(=O)c3cc(C)no3)CC[C@H]2OC)cc1 | 7.467% | 
N[C@@H]1CCCN(C(=O)Cc2c[nH]c3ccccc23)[C@H]1c1ccccc1F | 38.86% | 
COc1cccc(CN(C)C(=O)c2ccc(NC(C)=O)s2)c1OC | 52.82% | 
Cc1cnn(CCNCC(O)c2cccc(Br)c2)c1 (stereo not given) | 97.73% | 
CCc1ccc(-c2cc(C(F)(F)F)nc(N3CCC(N)CC3)n2)cc1 | 44.83% | 
CCS(=O)(=O)N1CCOC2(CCCN(c3cnccn3)C2)C1.O=C(O)C(F)(F)F (stereo not given) | 26.09% | 
CCS(=O)(=O)N1CCCC2(CCCN2Cc2cccc(F)c2)C1.O=C(O)C(F)(F)F (stereo not given) | 12.48% | 
O=S(=O)(c1ccccc1)N1CCC2(CCCN2Cc2ccccc2Cl)C1 (stereo not given) | 52.23% | 
O=C(CCS(=O)(=O)c1ccccc1)NC1CCOC2(CCOCC2)C1 (stereo not given) | -6.021% | 
